The source of these data is PubChem BioAssay (Tox21).

Values without a mark were called inactive. Inconclusive results are not listed. Active and inactive are the calls of the source. Calls come from the whole dose curve; as a rule, active = well fitted curve in the direction sought with a large enough effect in the repeat runs; inconclusive = weak or mixed curves; inactive = no such curve, though single readings can be large; an effect the other way counts as inactive or inconclusive.

Experiment [1] is described as follows: qHTS RealTime-Glo MT Cell Viability Assay in HepG2 cells - 8 hour (AID 1224873). Note: nearly all actives have a fitted effect of over 55% in size. Summed up: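 Real-time viability: cells seeded at 600 per well together with NanoLuc and cell-permeant prosubstrate, compounds added after 5 h incubation. Luminescence tracked at 0, 8, 16, 24, 32 and 40 h of exposure.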
Experiment [2] in a line: qHTS RealTime-Glo MT Cell Viability Assay in HEK293 cells - 40 hour (AID 1224874). Note: nearly all actives have a fitted effect of over 50% in size. Note: potency is the fitted concentration of half-maximal effect. The settings on record: RealTime-Glo luminescence; max response: stronger effect = lower value. Summed up: (§1)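 Luminescence readout at each listed time point; HEK293, 600 cells/well, RealTime-Glo MT reagent added with cells; compounds pinned (23 nL in DMSO) after 5 h at 37 C; continuous culture at 37 C.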

Experiment [3] in a line: A CellTox Green Cytotoxicity Assay to monitor cytotoxicity in HEK293 cells - 24 hour (AID 1224875). Note: series mostly up to about 77 µM; nearly all actives have a fitted effect of over 45% in size. Summed up:
(§2)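 Read-out: fluorescence of a cell-impermeant cyanine dye staining DNA of dead cells, proportional to cytotoxicity. HEK293, 600 cells/well with reagent, compound (23 nL DMSO) added after 5 h; reads at 0, 8, 16, 24, 32, 40 h.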

Experiment [4] can be described thus: A CellTox Green Cytotoxicity Assay to monitor cytotoxicity in HepG2 cells - 16 hour (AID 1224876). Note: nearly all actives have a fitted effect of over 45% in size. The procedure, abridged: (§3)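 HepG2, 600 cells/well premixed w/ CellTox Green; 5 h settle, 37 C/5% CO2; pintool cpd add (DMSO); 37 C, 40 h; fluorescence read at 0, 8, 16, 24, 32, 40 h.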
The nature of experiment [5]: qHTS RealTime-Glo MT Cell Viability Assay in HepG2 cells - 32 hour (AID 1224877). Note: nearly all actives have a fitted effect of over 55% in size. Summed up: (§4)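 Real-time, nonlytic viability: 600 HepG2 cells/well mixed with NanoLuc enzyme plus prosubstrate; 5 h settle, compound (DMSO) added by pintool; luminescence monitored over 40 h at 37 C.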
Experiment [6] in a line: A CellTox Green Cytotoxicity Assay to monitor cytotoxicity in HepG2 cells - 40 hour (AID 1224879). Note: nearly all actives have a fitted effect of over 40% in size. The procedure, abridged: as §3
Experiment [7] is described as follows: qHTS RealTime-Glo MT Cell Viability Assay in HEK293 cells - 0 hour (AID 1224880). Note: top concentration of the series differs between compounds; nearly all actives have a fitted effect of over 45% in size. Summed up:
as §1

A short description of experiment [8]: A CellTox Green Cytotoxicity Assay to monitor cytotoxicity in HEK293 cells - 32 hour (AID 1224881). Note: nearly all actives have a fitted effect of over 40% in size. The procedure, abridged: as §2
Experiment [9] can be described thus: A CellTox Green Cytotoxicity Assay to monitor cytotoxicity in HepG2 cells - 0 hour (AID 1224882). Note: nearly all actives have a fitted effect of over 35% in size. Summed up: as §3
The nature of experiment [10]: A CellTox Green Cytotoxicity Assay to monitor cytotoxicity in HepG2 cells - 32 hour (AID 1224883). Note: nearly all actives have a fitted effect of over 50% in size. The procedure, abridged:
as §3

Experiment [11] can be described thus: A CellTox Green Cytotoxicity Assay to monitor cytotoxicity in HEK293 cells - 8 hour (AID 1224884). Note: nearly all actives have a fitted effect of over 35% in size. Summed up: as §2
The nature of experiment [12]: qHTS RealTime-Glo MT Cell Viability Assay in HepG2 cells - 16 hour (AID 1224885). Note: nearly all actives have a fitted effect of over 50% in size. Summed up:
as §4

Experiment [13] can be described thus: qHTS RealTime-Glo MT Cell Viability Assay in HEK293 cells - 24 hour (AID 1224886). Note: top concentration of the series differs between compounds; nearly all actives have a fitted effect of over 50% in size. The procedure, abridged:
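Cells + reagent dispensed (600 cells/well, HEK293) → 5 h at 37 C/5% CO2 → 23 nL compound in DMSO pinned → 40 h at 37 C → luminescence read at 0, 8, 16, 24, 32, 40 h.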

Experiment [14] can be described thus: qHTS RealTime-Glo MT Cell Viability Assay in HEK293 cells - 8 hour (AID 1224887). The procedure, abridged: as §1
Experiment [15] can be described thus: A CellTox Green Cytotoxicity Assay to monitor cytotoxicity in HEK293 cells - 16 hour (AID 1224888). Note: nearly all actives have a fitted effect of over 35% in size. Summed up:
as §2

Experiment [16] can be described thus: qHTS RealTime-Glo MT Cell Viability Assay in HepG2 cells - 0 hour (AID 1224889). Note: nearly all actives have a fitted effect of over 50% in size. The procedure, abridged:
as §4

The nature of experiment [17]: A CellTox Green Cytotoxicity Assay to monitor cytotoxicity in HepG2 cells - 8 hour (AID 1224890). Note: nearly all actives have a fitted effect of over 45% in size. Summed up:
as §3

A short description of experiment [18]: qHTS assay to identify small molecule antagonists of the estrogen receptor alpha (ER-alpha) signaling pathway using the BG1 cell line in the presence of 0.1 nM 17-beta-estradiol - cell viability counter screen (AID 1259241). Note: nearly all actives have a fitted effect of over 40% in size. Summed up:
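Cytotoxicity counter-screen: live-cell protease activity measured by fluorescence (30 min reagent step) in the same wells. Cells were VM7Luc4E2 with endogenous ER-alpha and ERE-driven luciferase, treated 22 hr at 37C alongside 0.1 nM 17beta-estradiol final.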

A short description of experiment [19]: A CellTox Green Cytotoxicity Assay to monitor cytotoxicity in HepG2 cells - 24 hour (AID 1224878). Note: nearly all actives have a fitted effect of over 45% in size. The procedure, abridged:
as §3
% is set by controls: 0 for no effect and ±100 for the full control effect.

With `FC(F)(F)c1ccccc1-n1ccnc1`, the compound was called inactive in [1], in experiment [3], in experiment [4], in experiment [5], in experiment [9] and in experiment [12]. Besides, the result in [15] and in [17] was inactive. The max response in experiment [2] was -3.14%. The Potency result in [6], in experiment [7], in experiment [8], in experiment [10], in experiment [11] and in [13] was “inactive” each time. Also, the Potency result in [14], in [16] and in [18] was “inactive” each time.
In the case of `CCCCCCCCCC(C)=O`, the outcome in [1], in experiment [3], in [4], in experiment [5], in [19] and in experiment [12] was inactive. Moreover, in experiment [15], the compound was classed as inactive. In addition, the max response in [2] is 10.3%. Moreover, the Potency entry in [6], in experiment [8], in [10], in experiment [11], in experiment [13] and in experiment [14] was “inactive” in each case. For the same compound, the Potency result in experiment [16] and in [18] was “inactive” throughout.
Consider `CCCCCCCC/C=C\CCCCCCCC(=O)OCCCC`, for which the viability change, negative = cytotoxic in [1] was -0.413% [at 15.8 µM]. Moreover, the activity change in experiment [3] was -32.5% [at 15.8 µM]; in experiment [15], -29.4% [at 15.8 µM]. The activity change, negative = cytotoxic in experiment [5] was 6.1% [at 15.8 µM]. Further, the cytotoxicity increase in experiment [6] was -13.9% [at 15.8 µM]; in experiment [8], -35.2% [at 15.8 µM]; in [10], -13.6% [at 15.8 µM]; in experiment [11] it was -25.9% [at 15.8 µM]; in [17], -0.525% [at 15.8 µM]. Also, the activity change, negative = cytotoxicity in experiment [7] was -2.24% [at 15.8 µM]; in [16], -22.5% [at 15.8 µM]; in experiment [18] it was -3.36% [at 19 µM]. Besides, in experiment [9], the cytotoxicity was -2.01% [at 15.8 µM].
On to `COc1ccc(OC)c(Cl)c1`, for which the result in experiment [1], in [3], in experiment [4], in experiment [5], in experiment [19] and in experiment [9] was inactive. The call in experiment [12], in experiment [15] and in experiment [17] was inactive. Further, in experiment [2], the max response is 5.92%. Moreover, the Potency entry in [6], in experiment [8], in [10], in [11], in experiment [13] and in [14] was “inactive” in each case. The Potency entry in experiment [18] is “inactive”.
Turning to `C=C(C)C(=O)OCC(C)(C)COC(=O)C(=C)C`, the call in [1], in experiment [4], in experiment [5], in [19], in experiment [12] and in experiment [15] was inactive. For the same compound, the result in [17] was inactive. In addition, the max response in experiment [2] was 2.01%. For the same compound, the Potency result in experiment [6], in [7], in experiment [8], in [10], in [11] and in experiment [13] was “inactive” in each case. Further, the Potency entry in experiment [14], in experiment [16] and in experiment [18] was “inactive” in each case.
Consider `CCCCCCOc1ccccc1C(N)=O`, for which the compound was called inactive in experiment [1], in experiment [3], in experiment [5], in experiment [19], in [9] and in experiment [12]. Besides, the outcome in experiment [15] and in [17] was inactive. Besides, the Potency in experiment [2] is 10.7 µM (active). The Potency entry in [8], in experiment [10], in experiment [11], in [16] and in experiment [18] was “inactive” in each case.
